Consider 38 compounds from PubChem BioAssay.

Experiment [1] concerns the target PEG-3 (UniProt Q6IN02). The experiment can be described thus: Peg3 promoter luciferase inhibitors, potency, dose response, cell-based, HeLa, CREF/GAPDH counter-screen panel (AID 624167). To be noted: CREF/GAPDH counter-screens; HeLa PEG-Prom luciferase reporter, overnight, run 1, dose range 1, at 100 µM (top of the series) unless noted.
The target in experiment [2] is PEG-3 (UniProt Q6IN02). The description is as above. The following applies: CREF/GAPDH counter-screens; HeLa PEG-Prom luciferase reporter, overnight, run 2, dose range 1, at 100 µM (top of the series) unless noted. (In general: The purpose of a counterscreen is to sort out artefacts and off-target activity.)
Chain of PEG-3 (Q6IN02 whole entry, looked up): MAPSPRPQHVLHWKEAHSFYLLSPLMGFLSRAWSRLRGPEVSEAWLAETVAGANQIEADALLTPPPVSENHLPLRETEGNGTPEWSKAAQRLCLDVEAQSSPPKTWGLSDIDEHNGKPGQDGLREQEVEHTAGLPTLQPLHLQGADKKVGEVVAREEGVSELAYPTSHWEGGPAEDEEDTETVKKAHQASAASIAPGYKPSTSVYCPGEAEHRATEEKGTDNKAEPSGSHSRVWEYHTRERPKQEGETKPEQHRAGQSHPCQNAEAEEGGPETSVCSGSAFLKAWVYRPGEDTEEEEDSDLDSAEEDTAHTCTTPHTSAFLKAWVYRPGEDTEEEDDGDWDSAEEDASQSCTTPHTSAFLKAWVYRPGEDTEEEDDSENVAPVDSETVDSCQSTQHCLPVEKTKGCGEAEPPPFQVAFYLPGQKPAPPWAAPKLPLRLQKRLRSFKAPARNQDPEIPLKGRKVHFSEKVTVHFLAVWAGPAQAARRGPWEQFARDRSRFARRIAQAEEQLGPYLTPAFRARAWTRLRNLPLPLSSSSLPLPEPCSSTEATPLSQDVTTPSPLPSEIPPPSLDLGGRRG

Each structure is given as a SMILES string.

As usually defined, the inhibition is the relative decrease from the control value, in per cent.

For `COc1ccc(-c2cc(-c3ccc(F)cc3)nc(N3CCN(C)CC3)n2)cc1`, the inhibition was found to be 25.8% in experiment [1] and 101% in experiment [2].

As for `COc1ccc(-c2cc(C(=O)Nc3ccccc3N3CCOCC3)c3ccccc3n2)cc1OC`, the inhibition in experiment [1] is 2.08%; in experiment [2], 15%.

Regarding `CCN(CC)CCNc1cccc2sc3ccccc3c(=O)c12`, the inhibition in experiment [1] was determined as 94.6%; in experiment [2], 95.9%.

For `CCCCC(=O)NC(c1ccccc1Cl)c1ccc2cccnc2c1O` (stereo unspecified), the inhibition in experiment [1] turned out to be 70.2%; in experiment [2] it was 87.3%.

In the case of `CN(C)CCNc1ccc(CO)c2oc3ccc(O)cc3c(=O)c12`, the inhibition in experiment [1] was 99.1%; in experiment [2], 101%.

With `Cc1ccc(C)c(OCC(O)CN2CCC(CN3C(=O)c4cccc5cccc(c45)C3=O)CC2)c1` (stereo unspecified), the inhibition came to 99.2% in experiment [1] and 96.1% in experiment [2].

On to `CCOC(=O)C1CCN(c2cc3c(cc2NC(=O)c2ccccc2OCC)n(C)c(=O)n3C)CC1`, for which the inhibition in experiment [1] and in experiment [2] was 101% throughout.

As to `OCCNCc1cc(Br)ccc1OCc1ccc(Cl)cc1Cl`, the inhibition in experiment [1] and in experiment [2] was 101% throughout.

For the compound `CC(=O)NC(c1ccccc1)c1cc(Cl)c2cccnc2c1O` (stereo unspecified), the inhibition came out at 96.6% in experiment [1] and 99.7% in experiment [2].

As to `O=c1[nH]c(=O)n(C2OC(CO)C(O)C2O)cc1F` (stereo unspecified), the figures for the inhibition in experiment [1] and in experiment [2] were 68.7% and 76.9%, respectively.

In the case of `Cc1nn(-c2ccccc2)c2c1C(c1ccc([N+](=O)[O-])cc1)N1C(=N2)C(=O)Nc2ccccc21` (stereo unspecified), the values for the inhibition in experiment [1] and in experiment [2] were 10.2% and 2.44%, respectively.

Consider `CC(=O)Nc1ccc(Nc2nc(C)c([N+](=O)[O-])c(Nc3ccccc3)n2)cc1`, for which the inhibition in experiment [1] was found to be 99.5%; in experiment [2], 93.4%.

`CN(C)CCc1cc2c(c3c1ccc1ccccc13)OCO2`: the values for the inhibition in experiment [1] and in experiment [2] were 98.3% and 99.1%, respectively.

In the case of `Cc1cccc(CN2C(=O)[C@H]3Cc4c([nH]c5ccccc45)C(C)(C)N3C2=O)c1`, the inhibition in experiment [1] is 97.5%; in experiment [2], 101%.

`O=C(/C=C/c1cc(Br)ccc1O)c1ccco1`: the inhibition in experiment [1] was found to be 102%; in experiment [2] it was 101%.

For `CCOc1cc(/C=N/Nc2nc(-c3cccc(S(=O)(=O)N4CCCC4)c3)cs2)ccc1O`, the inhibition in experiment [1] is 77.8%; in experiment [2], 95.5%.

`CN(C)CCNC(=O)/C(=C/c1ccc(-c2ccc(Cl)cc2)o1)NC(=O)c1ccccc1`: the inhibition is 102% in experiment [1] and 98.6% in experiment [2].

As for `CCCOC(=O)c1cccc(Nc2nc(-c3cccnc3)nc3ccccc23)c1`, the inhibition came out at 99% in experiment [1] and 101% in experiment [2].

For `CN(Cc1ccccc1)C(=O)c1ccc(Nc2nc(C(N)Cc3ccccc3)cs2)nc1` (stereo unspecified), the inhibition in experiment [1] is 102%; in experiment [2], 101%.

`CN1Cc2c(N3CCOCC3)nc3sc(C(=O)c4ccc(Br)cc4)c(N)c3c2CC1(C)C`: the inhibition in experiment [1] was 99%; in experiment [2] it was 101%.

Turning to `CCC(=O)NC(c1cccs1)c1cc([N+](=O)[O-])c2cccnc2c1O` (stereo unspecified), the figures for the inhibition in experiment [1] and in experiment [2] were 100% and 101%, respectively.

On to `CC(C)(C)c1ccc(CN2N=Nc3ccccc3S2(=O)=O)cc1`, for which the inhibition in experiment [1] amounted to 98.8%; in experiment [2], 100%.

In the case of `CCN(CC)CCn1c2ccccc2c2cnc(N)c(C#N)c21`, the results for the inhibition in experiment [1] and in experiment [2] were 101% and 102%, respectively.

Take `Oc1[nH]c2ccc(Br)cc2c1N=NC(=S)Nc1ccc(F)cc1`: the inhibition in experiment [1] came to 89.9%; in experiment [2] it was 100%.

Regarding `COc1cc(/C=C/c2ccc3cccc(O)c3n2)ccc1O`, the inhibition in experiment [1] was determined as 92.4%; in experiment [2], 99.9%.

For the compound `CC(=O)Nc1cccc(-c2cc(NC=O)c3ncc(-c4ccc(C(C)=O)cc4)n3c2)c1`, the inhibition in experiment [1] was 12.8%; in experiment [2], 31.9%.

In the case of `COc1ccc(-c2cc(C(=O)N(C)Cc3cccc(OC)c3OC)c3ccccc3n2)cc1OC`, the inhibition was 72.4% in experiment [1] and 74.7% in experiment [2].

As for `CNCC[C@H](Oc1cccc2ccccc12)c1cccs1`, the inhibition in experiment [1] was 102%; in experiment [2] it was 98.8%.

In the case of `OC1(c2ccc(Cl)c(Cl)c2)C[n+]2ccccc2N1Cc1ccccc1` (stereo unspecified), the inhibition in experiment [1] was 95%; in experiment [2], 101%.

Consider `CN(C)CCNc1ccc2ncn3c4ccc(O)cc4c(=O)c1c23`, for which the inhibition in experiment [1] turned out to be 101%; in experiment [2], 99.7%.

Take `Cc1ccccc1NC(=O)C(=Cc1ccc(C(=O)O)cc1)C(=O)Nc1ccccc1C`: the inhibition is 90.3% in experiment [1] and 101% in experiment [2].

Take `CC(NC(=O)c1ccc([N+](=O)[O-])o1)C12CC3CC(CC(C3)C1)C2` (stereo unspecified): the inhibition in experiment [1] came out at 99.4%; in experiment [2], 98.5%.

Take `CCN(C(=O)CSc1nc2n[nH]c(C)c2c(=N)n1-c1ccc(Cl)c(C)c1)c1cccc(C)c1`: the inhibition came to 70.5% in experiment [1] and 78% in experiment [2].

For the compound `CCN1CCN(Cc2c(O)ccc3c2O/C(=C\C=C\c2ccccc2)C3=O)CC1`, the values for the inhibition in experiment [1] and in experiment [2] were 99.1% and 101%, respectively.

On to `COc1ccccc1NC(=O)c1cc(-c2cc(OC)c(OC)c(OC)c2)nc2ccccc12`, for which the inhibition was 47.9% in experiment [1] and 50.1% [run 2, dose range 1, at 50 µM] in experiment [2].

Take `O=C(CN1CCN(Cc2ccccc2Cl)CC1)N=Nc1c(O)[nH]c2ccccc12`: the inhibition in experiment [1] came to 94.2%; in experiment [2], 90.4%.

Consider `CCOC(=O)c1c(NC(=O)CSc2nnnn2-c2ccccc2OCC)sc2c1CC(C)(C)NC2(C)C`, for which the inhibition in experiment [1] is 98.8%; in experiment [2], 102%.

In the case of `NC(N)=N/N=C/c1cccc(Cl)c1Cl`, the inhibition in experiment [1] worked out at 97.9%; in experiment [2] it was 99.4%.
